This is a sample that favours compounds with a hit; in the whole collection about 6.1% have one here.
Gal4-VP16 FLuc: Gal4-VP16 reporter inhibition counter-screen; Drosophila S2 Gal4-VP16 UAS-luciferase, luminescence, 20 h; 3.5% of 310,000 active; Potency, µM (highest dose often 53.6 µM), inactives show at the top dose activity, negative = inhibition, actives largely listed as inhibitors; AID 2546;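 further: Gal4-VP16 expression switched on by copper sulfate through the metallothionein promoter; on the % scale 0 is the no-effect control and ±100 the full control effect; nearly all actives have a fitted effect of over 50% in size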
RORg inh: inhibitors of mouse ROR gamma transcriptional activity. P51450. Drosophila S2 Gal4-RORgamma UAS-luciferase reporter, 20 h. Potency, µM (series often up to 53.6 µM), for the others: at the top dose activity change, negative = inhibition, hits mostly inhibitors. 5.4% of 310,000 active. AID 2551; further: on the % scale 0 is the no-effect control and ±100 the full control effect; nearly all actives have a fitted effect of over 60% in size
Target sequence (P51450 whole entry, looked up, the tested form may be a part): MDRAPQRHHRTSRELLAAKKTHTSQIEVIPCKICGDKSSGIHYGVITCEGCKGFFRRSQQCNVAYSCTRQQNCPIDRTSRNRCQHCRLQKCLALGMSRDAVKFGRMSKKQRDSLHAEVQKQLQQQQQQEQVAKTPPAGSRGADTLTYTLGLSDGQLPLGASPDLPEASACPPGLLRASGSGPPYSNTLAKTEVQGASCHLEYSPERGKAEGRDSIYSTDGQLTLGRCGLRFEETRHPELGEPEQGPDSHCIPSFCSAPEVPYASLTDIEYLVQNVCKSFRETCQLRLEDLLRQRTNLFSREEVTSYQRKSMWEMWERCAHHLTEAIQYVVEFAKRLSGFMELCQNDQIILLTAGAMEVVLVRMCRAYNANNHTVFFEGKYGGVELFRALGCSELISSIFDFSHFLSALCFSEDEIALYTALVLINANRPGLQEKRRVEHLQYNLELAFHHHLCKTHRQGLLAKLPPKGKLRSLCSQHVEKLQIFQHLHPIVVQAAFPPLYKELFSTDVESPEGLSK
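Compounds are pin-transferred onto Drosophila Schneider cells expressing a copper-inducible Gal4–ROR gamma transactivation domain fusion. After 1 hr, copper sulfate is added to 700 uM final; luciferase is read 20 hr later.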
ATXN viability: cell viability loss in ATXN counter-screen | S2 cells (HEK-293 line with an ATXN2-luciferase reporter) viability, CellTiter-Fluor protease fluorescence, 24 h | Potency, µM (top dose mostly 56.7 µM), most hits filed as cytotoxic | 0.49% of 400,000 active; further: nearly all actives have a fitted effect of over 40% in size
HepG2 viability: HepG2 cytotoxicity, counter-screen for TGF-b inhibitors; HepG2 CAGA-GFP viability, ATP luminescence, 18 h; Potency, µM (doses to about 46.1 µM), inactives show top-dose activity change, negative = cytotoxicity, hits mostly cytotoxic; 0.76% of 410,000 active; AID 588856
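CellTiter-Glo luminescence gave cytotoxicity after 18 hours at 37 degrees C. The cells were HepG2 CAGA-GFP in 1% FBS DMEM, stimulated with 500 pg/mL TGF-beta after compound addition. %Activity was normalised to no-cell wells (complete cell-killing) and DMSO (no toxicity), and curves were fitted and classified.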
TGFb inhibitor: blocks TGF-b signaling; HepG2 CAGA-GFP TGF-b/SMAD3 reporter, GFP fluorescence, 18 h; TGF-beta stimulated, 500 pg/mL final; Potency, µM (titrated, usually from 46.1 µM), for inactives: at the top dose activity, negative = inhibition, hits mostly inhibitors; 1.2% of 410,000 active; further: on the % scale 0 is the no-effect control and ±100 the full control effect; nearly all actives have a fitted effect of over 65% in size
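Using HEPG2 CAGA-GFP reporter cells at 1000 cells/well, we pinned test compounds, stimulated with recombinant TGF-beta (500 pg/mL final) and measured total well GFP after 18 h.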
ATXN2 expr inh: reduces ATXN2 reporter expression in HEK-293 cells. 0.72% of 360,000 active. AID 1745845. HEK-293 ATXN2-luciferase reporter, luminescence, 24 h. Potency, µM (series often up to 57 µM), for the others: at the highest dose activity change, negative = inhibition, actives largely listed as inhibitors; further: on the % scale 0 is the no-effect control and ±100 the full control effect; nearly all actives have a fitted effect of over 55% in size
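qHTS (up to 57 uM final) was run with 24 h compound exposure of reporter cells at 37 °C. Each well was multiplexed: SteadyGlo luminescence measured ATXN2-luciferase expression after a fluorogenic Gly-Phe-AFC viability readout (25 uM final).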
Numbers without * were called inactive; i = inactive; u = inconclusive; x = no result shown; [ ] = dose if it differs, or a comment. The call rests on the fitted dose curve; in most records, active means well fitted curve in the direction sought with a large enough effect; inconclusive means small, poorly fitted or top-dose-only effect, or another doubt; inactive means no such curve, though single readings can be large; an effect the other way counts as inactive or inconclusive. Potency means the concentration at half of the fitted maximal effect.

SMILES	Gal4-VP16 FLuc	RORg inh	ATXN viability	HepG2 viability	TGFb inhibitor	ATXN2 expr inh
COc1ccc(CNC(=O)Cn2c(-c3ccccc3)cc(C(C)=O)c2C)cc1OC	x	x	i	-2.3%	-11.8%	-4.0%
O=C(Nc1ccc(Cl)cc1C(=O)Nc1ccccn1)c1ccco1	u	12.6µM*	i	-28.8%	0.0%	-3.7%
COc1cc(C(=O)Nc2ccc(OCC(=O)N3CCOCC3)cc2C)cc(OC)c1OC	9.5%	-8.3%	i	-2.6%	5.2%	1.1%
CCCCNC(=S)NNC(=O)c1ccc(Br)o1	-25.4%	0.794µM*	i	8.3%	-2.5%	3.2%
CCCN1C(=O)C(O)(CC(=O)c2cccc(OC)c2)c2ccccc21 (stereo not given)	14.1µM*	-17.3%	i	0.8%	-2.9%	-7.5%
CCCC(NC(=S)NCC1CCCO1)C12CC3CC(CC(C3)C1)C2 (stereo not given)	3.16µM*	0.447µM*	i	-33.8%	-22.1%	x
CCOC(=O)COc1ccc(/C=C/[N+](=O)[O-])c(OCC(=O)OCC)c1	u	u	10µM*	-64.4%	u	8.91µM*
CC1=NN(C(N)=S)C(=O)C1N=Nc1cccc([N+](=O)[O-])c1 (stereo not given)	1.58µM*	0.501µM*	u	-13.4%	-0.3%	19.4%
O=C1NC(=S)S/C1=C/c1ccc(N2CCOCC2)o1	u	0.9%	x	-34.6%	-2.8%	9.5%
Cc1ccc(-c2csc(=S)[nH]2)cc1	u	7.08µM*	i	-6.6%	-20.0%	-15.4%
CCc1ccc(NS(=O)(=O)c2ccc3[nH]cc(C(=O)NCc4ccc(C)cc4)c(=O)c3c2)cc1	x	x	i	20µM*	u	u
O=C(NC(=S)NCc1cccnc1)c1ccc([N+](=O)[O-])cc1	u	8.91µM*	i	-18.7%	-26.4%	x
Cn1cnc(S(=O)(=O)N2CCC(C(=O)NCc3ccccc3)CC2)c1	x	x	x	-11.7%	-11.9%	x
CCOC(=O)c1c(C)[nH]c(CCC(=O)NCc2ccc(N(C)C)cc2)c1C	x	x	x	-3.3%	0.0%	x
CCOC(=O)c1sc(=S)n(C)c1C	-0.4%	5.4%	u	-2.5%	-9.7%	-0.8%
Cc1[nH]n(C(N)=S)c(=O)c1N=Nc1ccc(Br)cc1	2µM*	0.355µM*	i	-29.1%	u	x
O=C(N/N=C1\CC2CC=CC12)c1ccc(Br)cc1 (stereo not given)	0.0%	11.2µM*	i	-20.3%	-1.0%	6.7%
O=C(Cc1ccc(Cl)cc1)Nc1ccncc1	2.82µM*	u	i	-1.5%	-9.5%	-19.4%
Cc1cc(C)c(-c2cc([C@H](C)O/N=C3/[C@H]4OC4[C@@H](O)[C@H]4[C@H]3CCn3c(=O)n(-c5ccccc5)c(=O)n34)on2)c(C)c1 (stereo not given in full)	-0.5%[10 µM]	27.3%[10 µM]	x	x	x	x
O=C1CCC(C(=O)OCC(=O)c2ccccc2)N1 (stereo not given)	6.2%	37.9%	i	-3.7%	u	-14.1%
S=C1SCN(Cc2ccccc2)CN1Cc1ccccc1	u	u	i	-52.2%	u	-18.0%
CCN1CCN(C(c2ccc(C)cc2)c2sc3nc(-c4ccco4)nn3c2O)CC1 (stereo not given)	x	x	u	-2.5%	-3.9%	16.3%
CCOC(=O)CSc1nnc(NC(=O)c2ccc3c(c2)OCO3)s1	15.8µM*	11.2µM*	i	-33.2%	-46.3%	-19.2%
CC(=O)NC(CS)C(=O)O (stereo not given)	x	x	x	x	x	5.9%
CN1C(=O)c2ccccc2Sc2ccc(NC(=O)COc3ccc(Cl)cc3)cc21	x	x	u	-16.8%	2.82µM*	-2.8%
OC(c1ccccc1)(c1nc(/C=C/c2ccccc2)cs1)C(F)(F)F (stereo not given)	x	x	i	-113.9%	22.4µM*	-35.8%
